Test results from the supplement of paper PMC9694430.

Assays:
Experiment in all cases: thermal shift delta Tm vs DMSO control; higher = stronger stabilization (binding)
Conditions in all cases: 12.5 µM; protein concentration 2 µM
[1] = system: LOC_OS01G57100-cb003
Procedure, shortened: (§1)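 The melting temperature shift given here is a triplicate mean, measured against protein that received only DMSO. Melting temperatures came from Boltzmann fits of differential scanning fluorimetry data on E. coli-expressed, purified rice kinase domain constructs. Each 19.5 μl well contained 2 μM kinase, 100 mM potassium phosphate pH 7.5, 150 mM NaCl, 10% glycerol, 5 × SYPRO Orange and compound in DMSO. Plates were scanned from 25°C to 95°C at 0.05°C/s.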

[2] = system: LOC_OS01G60330-cb001
Procedure, shortened: as §1

[3] = system: LOC_OS01G60700-cb002
Procedure, shortened: as §1

[4] = system: LOC_OS01G63280-cb003
Procedure, shortened: as §1

[5] = system: LOC_OS01G67340-cb003
Procedure, shortened: as §1

[6] = system: LOC_OS01G70970-cb002
Procedure, shortened: as §1

[7] = system: LOC_OS02G07810-cb001
Procedure, shortened: as §1

[8] = system: LOC_OS02G08530-cb003
Procedure, shortened: as §1

[9] = system: LOC_OS02G14120-cb001
Procedure, shortened: as §1

[10] = system: LOC_OS02G17970-cb001
Procedure, shortened: as §1

[11] = system: LOC_OS02G45750-cb003
Procedure, shortened: as §1

[12] = system: LOC_OS02G54510-cb004
Procedure, shortened: as §1

[13] = system: LOC_OS03G04050-cb001
Procedure, shortened: as §1

[14] = system: LOC_OS03G12390-cb001
Procedure, shortened: as §1

[15] = system: LOC_OS03G27990-cb004
Procedure, shortened: as §1

[16] = system: LOC_OS03G50450-cb001
Procedure, shortened: as §1

[17] = system: LOC_OS03G50810-cb003
Procedure, shortened: as §1

[18] = system: LOC_OS04G35114-cb001
Procedure, shortened: as §1

[19] = system: T1, LOC_OS04G38480-cb003
T1 sequence (whole entry): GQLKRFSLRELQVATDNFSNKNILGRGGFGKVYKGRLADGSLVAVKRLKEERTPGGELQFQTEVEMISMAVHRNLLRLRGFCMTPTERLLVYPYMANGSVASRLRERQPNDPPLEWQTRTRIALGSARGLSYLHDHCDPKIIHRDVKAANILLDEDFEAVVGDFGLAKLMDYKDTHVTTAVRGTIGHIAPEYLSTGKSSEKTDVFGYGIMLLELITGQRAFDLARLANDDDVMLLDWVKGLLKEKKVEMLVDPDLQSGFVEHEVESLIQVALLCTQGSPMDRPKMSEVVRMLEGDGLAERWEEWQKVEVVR
Procedure, shortened: as §1

[20] = system: T2, LOC_OS04G41100-cb001
T2 sequence (whole entry): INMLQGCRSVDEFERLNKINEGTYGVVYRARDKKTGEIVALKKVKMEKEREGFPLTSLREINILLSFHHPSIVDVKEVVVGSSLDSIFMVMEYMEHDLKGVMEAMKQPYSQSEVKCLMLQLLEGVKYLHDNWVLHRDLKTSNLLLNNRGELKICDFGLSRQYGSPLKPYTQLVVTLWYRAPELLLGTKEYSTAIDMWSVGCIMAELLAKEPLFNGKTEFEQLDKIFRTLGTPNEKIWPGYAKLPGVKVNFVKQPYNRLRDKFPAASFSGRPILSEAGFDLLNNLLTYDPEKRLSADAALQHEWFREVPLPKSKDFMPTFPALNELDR
Procedure, shortened: as §1

Row | SMILES | thermal shift delta Tm [1] [°C] | thermal shift delta Tm [2] [°C] | thermal shift delta Tm [3] [°C] | thermal shift delta Tm [4] [°C] | thermal shift delta Tm [5] [°C] | thermal shift delta Tm [6] [°C] | thermal shift delta Tm [7] [°C] | thermal shift delta Tm [8] [°C] | thermal shift delta Tm [9] [°C] | thermal shift delta Tm [10] [°C] | thermal shift delta Tm [11] [°C] | thermal shift delta Tm [12] [°C] | thermal shift delta Tm [13] [°C] | thermal shift delta Tm [14] [°C] | thermal shift delta Tm [15] [°C] | thermal shift delta Tm [16] [°C] | thermal shift delta Tm [17] [°C] | thermal shift delta Tm [18] [°C] | thermal shift delta Tm [19] [°C] | thermal shift delta Tm [20] [°C]
1 | CNC(=O)c1ccc(Nc2ncc(C(F)(F)F)c(NCc3nccnc3N(C)S(C)(=O)=O)n2)cc1 | 0.61 | 2.42 | 1.41 | 0.96 | 1.45 | 7.62 | 0.24 | 2.72 | 6.02 | 0.65 | 9.52 | 1.99 | 0.04 | 5.45 | 3.54 | 2.16 | 4.32 | 5.66 | 2.85 | 1.45
2 | C[C@@H](NC(=O)c1ncnc(N)c1Cl)c1ncc(C(=O)Nc2cc(C(F)(F)F)c(Cl)cn2)s1 | 0.35 | 1.01 | 1.42 | 1.75 | 0.42 | 0.8 | 0.35 | 0.67 | 0.58 | 0.7 | 0.64 | 6.43 | 0.36 | 0.49 | 0.28 | 0.42 | -0.01 | 0.39 | 0.76 | 0.71
3 | COc1cc2ncnc(Nc3cccc(Cl)c3F)c2cc1OC(=O)N1CCN(C)C[C@H]1C | 1.43 | 1.34 | 0.77 | 0.24 | 0.62 | 0.55 | 0.42 | 0.94 | 0.64 | 0.79 | 1.31 | 0.53 | 0.43 | 0.01 | 0.33 | 0.9 | 0.48 | 3.07 | 1.2 | 0.24
